Bioassay records as filed in PubChem BioAssay.
CF NFkB block = inhibitors of PAF-induced NF-kB signaling, primary screen, cell-based, GFP fluorescence, uHTS; KKLEB NF-kB-GFP reporter, GFP fluorescence overnight; AID 588850, 2011; 0.86% of 360,000 active; inhibition, % at 5 µM;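 active = at least 50% inhibition at 5 µM, scaled per plate between neutral and stimulator controls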;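 note: PAF is a Pseudomonas aeruginosa culture filtrate used as stimulus; plate controls were PAF-stimulated DMSO wells for no effect and unstimulated DMSO wells for full effect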
KKLEB tox = cytotoxicity in KKLEB CF airway cells, primary screen, cytotoxicity control for CF NF-kB inhibitor project, cell-based, uHTS, fluorescence assay plates; KKLEB CF airway cells viability, ATPlite luminescence, overnight; hits give low values; cells stimulated with P. aeruginosa culture filtrate; activity change (cytotoxicity), % at 5 µM; 0.36% of 360,000 active; AID 602141, 2011;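 active = corrected activity change at or below -50% at 5 µM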
PAX8 inh HTS = inhibitors of PAX8-driven TPO luciferase reporter, primary screen, RMG-I cells, single concentration; SteadyGlo, 24 h; inhibition, % at 12.6 µM; 1.2% of 360,000 active;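 active = mean replicate inhibition at least 60% with every replicate also reaching 60%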;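 note: luciferase light reporting Pax8 driven TPO promoter activity; plate controls were median of neutral control wells for no effect and mitoxantrone controls for full effect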
EWS-Fli block = EWS/Fli-driven NR0B1 reporter inhibitors, primary screen, A673 cells, NR0B1 luciferase, luminescence, MLPCN library; viability-normalised; inhibition, % at 12.6 µM; 0.67% of 350,000 active; AID 651661, 2012;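 active = mean inhibition of at least 50% after viability correction, with every replicate also passing that limit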;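 note: firefly luciferase signal divided by Alamar Blue viability fluorescence both relative to DMSO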
HIF-2a inh = HIF-2a reporter inhibitors, primary screen, luminescence, 786-0 RCC cells; 0.72% of 360,000 active; 786-0 RCC cells HIF-2a reporter, luciferase luminescence, overnight; AID 624352, 2012; inhibition, % at 18.8 µM;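 active = inhibition of the luminescence signal of 40% or more relative to plate controls, in a single-dose primary screen at 18.75 µM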
The depositor's hits bear a star; ? = inconclusive; / = no result given. Shown are actives, neighbours in structure and some others; about 2.1% of the full set was active somewhere.

SMILES	CF NFkB block	KKLEB tox	PAX8 inh HTS	EWS-Fli block	HIF-2a inh
COc1ccccc1N1CCN(S(=O)(=O)c2ccc(-c3cnc(C4CC4)o3)cc2)CC1	16.2	-11.4	-0.6	/	1.9
CCc1ccc(/C=C2\SC(=S)N(CCCC(=O)N(CCO)c3ccccc3)C2=O)cc1	20.4	-17.4	94.3*	54.2*	65.3*
CC(=O)N(C1=C(Cl)C(=O)c2ccccc2C1=O)C1CCCCC1	10.7	-12.6	99.5*	54.9*	82.0*
COc1ccc(-c2cn(-c3ccc(Br)cc3)c3[n+]2CCS3)cc1	4.9	0.2	64.9*	6.5	16.0
COc1cccc(C(Nc2ccccc2)c2ccc3ccc(C)nc3c2O)c1 (stereo unspecified)	/	/	66.3*	-5.0	-98.2
Cc1noc(C)c1S(=O)(=O)Nc1ccc2c(c1)C(=O)N([C@@H](C)CO)C[C@@H](C)[C@@H](CN(C)S(=O)(=O)c1cn(C)cn1)O2	/	/	7.7	-2.3	/
NC(N)=N/N=C/c1ccc(OCc2ccccc2)c(OCc2ccccc2)c1	45.2	-53.3*	-3.0	29.3	28.2
CCNC(=O)/C=C1\NC(C)(C)Cc2c1ccc1ccccc21	12.2	-5.5	/	-5.4	-24.7
C[C@@H]1CN([C@@H](C)CO)C(=O)c2cc(-c3cccnc3)cnc2O[C@@H]1CN(C)C(=O)Cc1cccnc1	/	/	/	-11.7	/
Cc1ccc(S(=O)(=O)N(C)C[C@@H]2Oc3ccc(NC(=O)CCCCCC(=O)Nc4ccccc4N)cc3C(=O)N([C@@H](C)CO)C[C@@H]2C)cc1	/	/	-2.9	/	/
Cc1ccc(/C=C2/Sc3ccccc3N(CC(=O)NCC3CCCO3)C2=O)cc1 (stereo unspecified)	-0.2	-7.3	/	/	-56.1
CS(=O)(=O)c1ccc(-c2cc(NC=O)c3ncc(-c4ccc(F)cc4)n3c2)cc1	25.7	-19.9	68.4*	-14.7	-46.3
COc1ccc(NC(=O)C2CCCNC2)cc1OCC(C)C (stereo unspecified)	-3.1	3.5	/	/	13.1
COC(=O)[C@@]1(Sc2ccc(C)cc2)CC(=O)N(C(=O)CCc2ccccc2)[C@@H]1c1ccccc1	/	/	-12.2	8.7	-2.3
COc1cc(OC)c2c(-c3cccc(-c4ccc(C(F)(F)F)cc4)c3)cc(=O)oc2c1	17.4	-5.0	-18.0	?	-0.8
CCCC(=O)Nc1ccc2c(c1)C(=O)N(C)C[C@@H](OC)[C@H](C)CN(C(=O)c1cnccn1)[C@@H](C)CO2	/	/	/	5.5	/
Cc1ccc(C(=O)NCCc2ccccc2)cc1	-11.0	-8.2	/	/	54.5*
COc1ccc(OC)c2nc3c(C(=O)NCCN(C)C)cccc3nc12	-222.5	10.7	/	44.8	7.3
COc1ccccc1N=C(C)C1=C(O)CC(c2ccccc2)CC1=O (stereo unspecified)	52.7*	-5.3	21.4	28.9	13.4
COc1cccc(NC(=O)N(C)C[C@H]2Oc3ncc(C#Cc4ccncc4)cc3C(=O)N([C@H](C)CO)C[C@H]2C)c1	/	/	-2.6	-16.4	/
CC(=O)Nc1ccc(SCC(=O)c2cc(C)n(-c3ccccc3F)c2C)cc1	-24.8	11.3	-36.5	/	50.4*
COc1ccccc1-c1cc2nc(-c3ccccc3)cc(N3CCN(C(=O)c4ccco4)CC3)n2n1	33.9	-16.2	85.7*	-23.9	-23.3
O=C1C=CC2(O[C@H](c3ccccc3)[C@@H](c3ccccc3)O2)[C@H](Sc2ccccc2O)C1	88.8*	-85.7*	34.7	68.0*	89.1*
CCCCCCN(C(=O)CCCCCN1C(=O)NC(c2ccc(-c3ccccc3)cc2)C(C(=O)OCc2ccccc2)=C1C)C(C)C(=O)NCCCC (stereo unspecified)	/	/	74.9*	23.2	/
Cc1ccc(C(=O)c2ccccc2C(=O)OCC(=O)NCCc2ccc(Cl)cc2Cl)cc1	-11.6	-2.6	9.9	/	-11.2
